Measurements from PubChem BioAssay (NCATS).
Inconclusive results are not listed. Activity calls are given as the source filed them. The call rests on the fitted dose curve; in most records, active means well fitted inhibition curve with a large enough effect; inconclusive means small, poorly fitted or top-dose-only effect; inactive means flat fitted curve, though single readings scatter.

biological target: Calcium and integrin-binding protein 1 (Homo sapiens) (UniProt Q99828); assay: Primary qHTS for Identification of Calcium Integrin Binding Protein 1 (CIB1) Competitor (AID 1508620); conditions: CIB1-GST / FITC-alphaIIb peptide fluorescence polarization; series mostly up to 57.7 µM;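 further: GST tagged CIB1 binding a fluorescein labelled alphaIIb integrin peptide tracer; top concentration of the series differs between compounds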
Source text: Assay Provider: Ulhas P. Naik, PhD Sidney Kimmel Medical College Thomas Jefferson University, Philadelphia, PA Primary function of platelets is to maintain hemostasis. At the site of vascular injury, platelets adhere to adhesive proteins such as collagen and von Willebrand factor. Adherent platelets are activated and generate soluble platelet agonists such as thrombin, ADP and thromboxane A2. Following exposure of circulating platelets to these agonists, results in platelet shape change, granule secretion and activation of platelet integrin alphaIIb-beta3. Ligand binding to activated integrin alphaIIb-beta3 triggers outside-in signaling, leading to platelet aggregation, stabilization of platelet plug, and clot retraction. Upon atherosclerotic plaque rupture also causes platelet plug formation, which underlies a number of cardiovascular diseases such as myocardial infraction and stroke. A number of anti-platelet drugs such as aspirin, clopidogrel, prasugrel, vorapaxar, and eptifibatide are currently available to prevent the thrombotic complications. However, these anti-platelet agents have several limitations including inherent variability in individual responses, developing resistance, and serious bleeding side effects. For these reasons they are not suitable for long-term protection. Based on the experiences with current anti-platelet drugs, it appears that the most useful therapeutic approach is to intersect the secondary responses such as integrin outside-in signaling or recruitment of platelets by TxA2 and secreted ADP. Compounds, which can largely preserve the primary hemostatic function of platelets but inhibit secondary response will be most desired therapeutic agents for treatment of cardiovascular disease. CIB1 is a calcium integrin binding protein, which specifically interact with the alphaIIb subunit of integrin alphaIIb-beta3. Binding of CIB1 to alphaIIb regulates the outside-in signaling in platelets, which is needed for thrombus stabilization and thrombus growth. […] Therefore, we propose that discovery of a small molecule that can prevent the association of CIB1 and alphaIIb-beta3 will be a potential anti-platelet agent that can block the thrombus formation without undue effect on hemostasis. Reference: [1] Naik MU, Nigam A, Manrai P, et al. CIB1 deficiency results in impaired thrombosis: the potential role of CIB1 in outside-in signaling through integrin alpha IIb beta 3. J Thromb Haemost.
PROTOCOL TABLES SEQUENCE No. (1, 2, 3, etc.); […] (e.g., Cells, Incubation, Reagent, etc.); VALUE and DESCRIPTION. 1; Reagent; 3 uL; Protein or buffer (4/3x) 2; Compound; 46 nL; Control inhibitor / compound library 3; Time; 15 min; Room temperature incubation 4; Reagent; 1 uL; Fluorescent labeled peptide (4x) 5; Time; 1000 rpm; Centrifuge 6; Time; 15 min; Room temperature incubation 7; Detection; Ex 480/ Em 540; ViewLux Fluorescence Read NOTES (numbers refer to sequence above) 1; Protein Mixture: C1B1-GST (final concentrations of 1 uM). […] 3; Room temperature incubation. 4; Fluorescent Labeled Peptide: FITC-aIIb (final concentration of 100 nM). Sequence of alphaIIb peptide: Acetyl-[…]-FITC (purity is 95.83%). 5; Centrifuge 1000 rpm (164 g) for 15 seconds. 6; Room temperature incubation. 7; ViewLux Fluorescent Polization Read: excitation = 480(20) / emission = 540(25) S and P; FITC Dichroic mirror.

Sequence of Calcium and integrin-binding protein 1 (Homo sapiens) (Q99828 whole entry, looked up): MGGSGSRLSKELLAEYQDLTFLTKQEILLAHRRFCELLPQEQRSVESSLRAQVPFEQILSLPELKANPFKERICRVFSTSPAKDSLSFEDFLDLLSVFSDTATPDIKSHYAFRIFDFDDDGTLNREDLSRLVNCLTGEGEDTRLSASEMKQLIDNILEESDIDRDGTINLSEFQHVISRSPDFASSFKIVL

SMILES	outcome
COc1nc(N)nc2c1ncn2[C@@H]1O[C@H](CO)[C@@H](O)[C@@H]1O	inactive
CCC(=O)O[C@]1(C(=O)CCl)[C@@H](C)C[C@H]2[C@@H]3CCC4=CC(=O)C=C[C@]4(C)[C@@]3(F)[C@@H](O)C[C@@]21C	inactive
CCCc1cc(C(N)=S)ccn1	inactive
CS(=O)(=O)c1ccc([C@@H](O)[C@@H](CO)NC(=O)C(Cl)Cl)cc1	inactive
CC(=O)[C@H]1CC[C@H]2[C@@H]3CCC4=CC(=O)CC[C@]4(C)[C@H]3CC[C@]12C	inactive
C#CCN[C@@H]1CCc2ccccc21	inactive
CCN1CCCC1CNC(=O)c1cc(S(N)(=O)=O)ccc1OC (stereo not given)	inactive
CCCCCCNC(=O)n1cc(F)c(=O)[nH]c1=O	inactive
CC(C)Cn1cnc2c(N)nc3ccccc3c21	inactive
CCC(C)(C)c1ccc(CC(C)CN2C[C@@H](C)O[C@@H](C)C2)cc1 (stereo not given in full)	inactive
COc1cccc(N(C)C(=S)Oc2ccc3c(c2)CCCC3)n1	inactive
COc1cc2ncnc(Nc3cccc(Cl)c3)c2cc1OC	inactive
NC(=O)c1ccc2[nH]ccc2c1	inactive
OCc1ccc(-c2nn(Cc3ccccc3)c3ccccc23)o1	inactive
CC1CC2C3CCC4=CC(=O)C=C[C@]4(C)[C@@]3(F)[C@@H](O)C[C@]2(C)[C@@]1(O)C(=O)CO (stereo not given in full)	inactive
N=C(N)c1ccc(OCCCCCOc2ccc(C(=N)N)cc2)cc1	inactive
C[C@@H](CN1CC(=O)NC(=O)C1)N1CC(=O)NC(=O)C1	inactive
COc1cc2c(Nc3ccc(Br)cc3F)ncnc2cc1OCC1CCN(C)CC1	inactive
O=C(O)c1cc(=O)[nH]c(=O)[nH]1	inactive
Cc1cccc(Nc2ccncc2S(=O)(=O)NC(=O)NC(C)C)c1	inactive

SMILES	outcome
CCN(C)C(=O)Oc1cccc([C@H](C)N(C)C)c1	inactive
CC[C@H](C)C(=O)O[C@H]1C[C@@H](C)C=C2C=C[C@H](C)[C@H](CC[C@@H]3C[C@@H](O)CC(=O)O3)[C@H]21	inactive
CCOCC(O)COc1ccc(NC(=O)CC[S+](C)C)cc1 (stereo not given)	inactive
CC(C)OC(=O)C(C(=O)OC(C)C)=C1SC=CS1	inactive
Cc1ccc(S(=O)(=O)N[C@@H](Cc2ccccc2)C(=O)CCl)cc1	inactive
CC(C)OC(=O)OCOP(=O)(CO[C@H](C)Cn1cnc2c(N)ncnc21)OCOC(=O)OC(C)C	inactive
CCCCS(=N)(=O)CCC(N)C(=O)O (stereo not given)	inactive
CCN[C@H]1C[C@H](C)S(=O)(=O)c2sc(S(N)(=O)=O)cc21	inactive
CC1=CC(=O)c2ccccc2C1=O	inactive
Cc1ncc([N+](=O)[O-])n1CCO	inactive
CNC1CCCN(c2c(F)cc3c(=O)c(C(=O)O)cn(C4CC4)c3c2OC)C1 (stereo not given)	inactive
O=C(O)CSCC(=O)NC1CCSC1=O (stereo not given)	inactive
CC[C@H](NC(C)C)[C@H](O)c1ccc(O)c2[nH]c(=O)ccc12	inactive
NC(=O)c1cccc(N)c1	inactive
CC(C(=O)O)c1ccc2c(c1)CC(=O)c1ccccc1S2 (stereo not given)	inactive
O=NN(CCCl)C(=O)NC1CCCCC1	inactive
CCOC(=O)c1ccc(OC(=O)CCCCCN=C(N)N)cc1	inactive
O=S(=O)(O)CCS	inactive
Cn1c(=O)c2c(ncn2CC(O)CO)n(C)c1=O (stereo not given)	inactive
CNS(=O)(=O)CCc1ccc2[nH]cc(C3CCN(C)CC3)c2c1	inactive
